In PubChem BioAssay AID1159580 (chemical genetic matrix, 2015):
Values joined by “and” are separate entries in the source; they are usually repeats but may differ in a detail not shown here. Equal values may be shown once. Among all 5,500 compounds or so, about 2,000 (36%) were called active. Roughly 18% stayed inconclusive and do not appear here. Rule as the data show it: active = normalized growth mostly below about 0.91 (no sharp cut-off); inconclusive = no clear call, values can overlap the other calls; inactive = mostly above about 0.92. The list shows a part of the results.

Test: chemical genetic growth profiling, strain panel (AID 1159580);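 also: tested at 20 µM; growth read once vehicle control cultures reached saturation at 30 °C; 1 = growth at the plate median or of vehicle wells; lower values mean less growth of the strain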
Details: S. cerevisiae deletion strains, growth OD

Measured: normalized growth

Cc1cc(C)nc(NS(=O)(=O)c2ccc(N)cc2)n1
inactive: locus YAL013W, strain DEP1, hits give low values 0.998 | locus YAL021C, strain ccr4, hits give low values 0.957 | locus YAL026C, strain drs2, hits give low values 0.974 | locus YAL030W, strain snc1, hits give low values 0.972 | locus YBL061C, strain skt5, hits give low values 0.985 | locus YBR009C, strain hhf1, hits give low values 0.934 | locus YBR021W, strain FUR4, hits give low values 1.01 | locus YBR023C, strain chs3, hits give low values 0.982 | locus YBR171W, strain sec66, hits give low values 0.989 | locus YBR229C, strain ROT2, hits give low values 0.999 | locus YBR231C, strain swc5, hits give low values 0.998 | locus YBR279W, strain paf1, hits give low values 0.982 | locus YCL011C, strain gbp2, hits give low values 0.96 | locus YCL016C, strain dcc1, hits give low values 0.966 | locus YCL029C, strain bik1, hits give low values 0.981 | locus YCL069W, strain vba3, hits give low values 0.969 | locus YCR088W, strain abp1, hits give low values 0.965 | locus YDL005C, strain med2, hits give low values 0.969 | locus YDL035C, strain GPR1, hits give low values 0.988 | locus YDL040C, strain nat1, hits give low values 0.98 | locus YDL074C, strain BRE1, hits give low values 1.01 | locus YDL101C, strain DUN1, hits give low values 0.99 | locus YDL134C, strain PPH21, hits give low values 0.996 | locus YDL185W, strain tfp1, hits give low values 0.938 | locus YDL192W, strain arf1, hits give low values 0.963 | locus YDR001C, strain nth1, hits give low values 0.963 | locus YDR069C, strain doa4, hits give low values 0.991 | locus YDR101C, strain arx1, hits give low values 1 | locus YDR137W, strain rgp1, hits give low values 0.981 | locus YDR150W, strain NUM1, hits give low values 0.999 | locus YDR159W, strain sac3, hits give low values 0.914 | locus YDR162C, strain NBP2, hits give low values 0.981 | locus YDR195W, strain ref2 0.959 | locus YDR297W, strain sur2, hits give low values 0.983 | locus YDR318W, strain mcm21, hits give low values 0.964 | locus YDR334W, strain swr1, hits give low values 0.985 | locus YDR335W, strain msn5, hits give low values 0.977 | locus YDR388W, hits give low values 0.967 | locus YDR392W, strain spt3, hits give low values 0.91 | locus YDR502C, strain sam2, hits give low values 0.98 | locus YEL003W, strain gim4, hits give low values 0.967 | locus YEL037C, strain rad23, hits give low values 0.983 | locus YEL061C, strain CIN8 (second series), hits give low values 0.972 | locus YEL061C, strain CIN8, hits give low values 1 | locus YER015W, strain faa2, hits give low values 0.996 | locus YER016W, strain bim1, hits give low values 0.96 | locus YER110C, hits give low values 0.99 | locus YER111C, strain swi4, hits give low values 0.965 | locus YER155C, strain BEM2 (second series), hits give low values 1.01 | locus YER155C, strain BEM2, hits give low values 0.996 | locus YER167W, strain BCK2, hits give low values 0.995 | locus YFR010W, strain ubp6, hits give low values 0.996 | locus YGL078C, strain dbp3, hits give low values 0.977 | locus YGL086W, strain mad1, hits give low values 1 | locus YGL167C, strain pmr1, hits give low values 0.977 | locus YGL173C, strain kem1, hits give low values 0.979 | locus YGL227W, strain vid30, hits give low values 0.988 | locus YGL240W, strain doc1, hits give low values 1.01 | locus YGL248W, strain PDE1, hits give low values 0.998 | locus YGL253W, strain hxk2, hits give low values 0.968 | locus YGR135W, strain pre9, hits give low values 0.995 | locus YGR229C, strain SMI1, hits give low values 0.989 | locus YGR252W, strain gcn5, hits give low values 1.17 | locus YHR013C, strain ard1, hits give low values 0.92 | locus YHR027C, strain rpn1, hits give low values 0.973 | locus YHR030C, strain SLT2, hits give low values 0.995 and 0.954 | locus YHR079C, strain IRE1 (second series), hits give low values 0.97 | locus YHR079C, strain IRE1, hits give low values 0.981 | locus YHR094C, strain hxt1, hits give low values 0.968 | locus YHR129C, strain ARP1, hits give low values 0.997 | locus YHR142W, strain chs7, hits give low values 0.968 | locus YHR200W, strain rpn10, hits give low values 0.98 | locus YIL066C, strain RNR3, hits give low values 1.01 | locus YIL073C, strain SPO22, hits give low values 0.842 | locus YIL125W, strain kgd1, hits give low values 0.954 | locus YIR030C, strain dcg1, hits give low values 0.983 | locus YJL092W, strain hpr5, hits give low values 0.981 | locus YJL095W, strain BCK1 (second series), hits give low values 0.983 | locus YJL095W, strain BCK1, hits give low values 1.02 and 0.967 | locus YJL115W, strain asf1, hits give low values 0.968 | locus YJL129C, strain trk1, hits give low values 0.98 | locus YJL134W, strain LCB3, hits give low values 0.985 | locus YJL154C, strain vps35, hits give low values 0.978 | locus YJL164C, strain tpk1, hits give low values 0.963 | locus YJL166W, strain qcr8, hits give low values 1.01 | locus YJL168C, strain set2, hits give low values 0.977 | locus YJL187C, strain SWE1 (second series), hits give low values 0.987 | locus YJR043C, strain POL32, hits give low values 1
